Screening data (PubChem BioAssay)
Sampled rows, rich in hits. Any-hit rate of the full collection: about 21%.
CHX counter-1 = counter-screen hit for Shiga toxin inhibitors, cycloheximide | max response, % | hit rate 12% among 300,000 | cell reporter, cycloheximide protein synthesis inhibition counterscreen; in the data active = max response mostly above about 13%, no sharp cut-off; inactive = mostly below about 14%; also: read at 38.3 µM for the half of the compounds with a filed dose; 0% is about no effect
NS1 inh = blocks influenza NS1 protein function; Potency, µM (series often up to 46.1 µM), inactives show top-dose activity, positive = more growth; hit rate 0.4% among 270,000; also: potency is read from the fitted curve at half-maximal effect; actives are rising curves; nearly all actives have a fitted effect of over 50% in size
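Growth recovery, yeast-based: influenza A NS1 expressed in S. cerevisiae causes slow growth, and suppressors are detected by OD600. The parent strain without NS1 is used as positive control.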
Pf growth 48h = inhibits P. falciparum growth in the first generation, 48 h | P. falciparum luciferase growth in erythrocytes, 48 h | Potency, µM (highest dose often 28.7 µM), without a hit: at the highest dose activity change, negative = inhibition, usual class: inhibitors | hit rate 5.9% among 310,000; active = well fitted inhibition curve with a large enough effect; inconclusive = small, poorly fitted or top-dose-only effect, or another doubt; inactive = no such curve, though single readings can be large or run the other way; also: potency is read from the fitted curve at half-maximal effect; % is scaled to controls: 0 for no effect and ±100 for the full control effect
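Here the parasites carry a stable luciferase gene and grow inside erythrocytes in Albumax-based RPMI medium with compound for one erythrocytic cycle. Activity is scored as loss of luminescent signal.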
Shiga inhibitor = Shiga toxin inhibition; Vero cells, Shiga toxin protein synthesis inhibition reporter; inhibition, % at 38.7 µM; hit rate 9.2% among 290,000; AID 2315; in the data active = inhibition mostly above about 28%, no sharp cut-off; inactive = mostly below about 43%; also: 0% is about no effect
SARS PLpro yeast = SARS-CoV PLP inhibition in yeast; S. cerevisiae expressing SARS-CoV PLpro, growth rescue; AID 485353; Potency, µM (top dose mostly 32.9 µM), without a hit: at the highest dose activity, positive = growth rescue, actives largely listed as activators; hit rate 0.19% among 330,000; also: potency is read from the fitted curve at half-maximal effect; 0% is about no effect; nearly all actives have a fitted effect of over 55% in size
Pf growth 96h = P. falciparum growth inhibition at 96 hour, primary screen for plastid delayed-death inhibitors. hit rate 6.9% among 320,000. Potency, µM (titrated, usually from 28.7 µM), without a hit: top-dose activity change, negative = inhibition, hits mostly inhibitors. AID 504834. P. falciparum luciferase reporter growth, 96 h; active = well fitted inhibition curve with a large enough effect; inconclusive = small, poorly fitted or top-dose-only effect, or another doubt; inactive = no such curve, though single readings can be large or run the other way; also: potency is read from the fitted curve at half-maximal effect; % is scaled to controls: 0 for no effect and ±100 for the full control effect
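P. falciparum expressing integrated firefly luciferase, in erythrocytes at 2% hematocrit, 0.05% parasitemia, incubated with compounds 96 h at 37 C, 5% CO2. Growth inhibition read as loss of luminescence; two-generation exposure targets delayed-death apicoplast inhibitors.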
CHX counter-2 = protein synthesis counter-screen activity for Shiga toxin hits; shares compounds with Shiga inhibitor; Cycloheximide counterscreen, protein synthesis reporter, Shiga toxin assay; Potency, µM (titrated, usually from 38.3 µM), for inactives: at the highest dose activity (activation), most hits filed as activators; hit rate 3% among 510; AID 2318; also: potency is read from the fitted curve at half-maximal effect; 0% is about no effect
Flu NS1 inh = influenza NS1 function inhibition validation | shares compounds with NS1 inh | influenza NS1 function cell assay, 15-point titration | activity change, negative = inhibition, % at 32.9 µM | 1,400 tested, under 10 active | AID 492980; also: 0% is about no effect
Starred values were filed as active, the others as inactive; [ ] = remark or other dose. Unless noted, calls follow the shape of the full dose curve.

How did CN1CCc2c(sc3c2C(=O)NC(c2ccc4c(c2)OCO4)N3)C1 (stereo not drawn) do in these assays?
CHX counter-1: 15; NS1 inh: -2%; Pf growth 48h: 5%; Shiga inhibitor: 29*; SARS PLpro yeast: -3%; Pf growth 96h: -3%; CHX counter-2: 4%

What do the screens show for `NC(=O)[C@@H]1CC2(CC(c3cccc(NC(=O)CC(c4ccccc4)c4ccccc4)c3)=NO2)CN1C(=O)c1ccc(Cl)cc1` (stereo partly drawn)?
CHX counter-1: -3; NS1 inh: 4µM*; Pf growth 48h: inconclusive; Shiga inhibitor: -5; SARS PLpro yeast: 1%; Pf growth 96h: inconclusive; Flu NS1 inh: 0

What do the screens show for `Cc1cc2cc(CN3C(=O)c4ccccc4C3=O)ccc2[nH]1`?
CHX counter-1: -3; NS1 inh: inconclusive; Pf growth 48h: -1%; Shiga inhibitor: -3; SARS PLpro yeast: 29%; Pf growth 96h: inconclusive; Flu NS1 inh: 21

What do the screens show for `O=C1NC(=Nc2ccc(O)cc2)S/C1=C\C=C\c1ccco1`?
CHX counter-1: 3; NS1 inh: 7%; Pf growth 48h: inconclusive; Shiga inhibitor: 47*; SARS PLpro yeast: 1%; Pf growth 96h: inconclusive; CHX counter-2: inconclusive

Results for CC1CC(C)CN(C(=O)C(NS(=O)(=O)c2ccc(Br)s2)c2ccccc2)C1 (stereo not drawn) ?
CHX counter-1: 9; NS1 inh: -27%; Pf growth 48h: inconclusive; Shiga inhibitor: active; SARS PLpro yeast: -42%; Pf growth 96h: 58%; CHX counter-2: 1%

Results for CCN(C(=O)Cn1cc(C(=O)C(=O)N2CCOCC2)c2ccccc21)c1ccccc1 ?
CHX counter-1: -4; NS1 inh: 13%; Pf growth 48h: 14%; Shiga inhibitor: -11; SARS PLpro yeast: -6%; Pf growth 96h: -1%

How did O=C(Cc1c(F)cccc1Cl)c1ccc(O)cc1O do in these assays?
CHX counter-1: 0; NS1 inh: -224%; Pf growth 48h: 56%; Shiga inhibitor: 101*; SARS PLpro yeast: -31%; Pf growth 96h: 19%; CHX counter-2: -3%

How did COc1cc(OC)c(NC(=O)Cc2ccc(OC)c(S(=O)(=O)N3CCOCC3)c2)cc1Cl do in these assays?
CHX counter-1: 0; NS1 inh: -7%; Pf growth 48h: inconclusive; Shiga inhibitor: -9; SARS PLpro yeast: 7%; Pf growth 96h: inconclusive

How did C[N+]1(CC(=O)Nc2ccc(F)cc2)CCN(C(=O)c2ccco2)CC1 do in these assays?
CHX counter-1: 1; NS1 inh: -5%; Pf growth 48h: -19%; Shiga inhibitor: -5; SARS PLpro yeast: 2%; Pf growth 96h: -27%

How did COc1cccc(CSc2nnc(C(F)(F)F)n2Cc2ccc(F)cc2)c1 do in these assays?
CHX counter-1: 9; NS1 inh: -20%; Pf growth 48h: 8%; Shiga inhibitor: 12; SARS PLpro yeast: -6%; Pf growth 96h: inconclusive

How did COc1ccc(Cn2nnnc2C(C(C)C)N(Cc2ccco2)Cc2cccs2)cc1 (stereo not drawn) do in these assays?
CHX counter-1: 8; NS1 inh: 13%; Pf growth 48h: inconclusive; Shiga inhibitor: 44*; SARS PLpro yeast: -6%; Pf growth 96h: 79%; CHX counter-2: 0%

How did COc1ccc(C(=O)CSc2n[nH]c(C)n2)cc1[N+](=O)[O-] do in these assays?
CHX counter-1: 11; Pf growth 48h: 31%[5.75 µM]; Shiga inhibitor: -9; SARS PLpro yeast: 0%; Pf growth 96h: 3%[5.75 µM]

How did Cc1ccc(S(=O)(=O)N2CCCCC2)cc1C(=O)N(C)CC(=O)Nc1ccc(Cl)c(C(F)(F)F)c1 do in these assays?
CHX counter-1: 0; NS1 inh: 10µM*; Pf growth 48h: inconclusive; Shiga inhibitor: -6; SARS PLpro yeast: -2%; Pf growth 96h: inconclusive; Flu NS1 inh: -14

How did COC(=O)C1=C(C)N(Cc2ccc(C)cc2)C(=O)/C1=C\c1ccc(O)c(OC)c1 do in these assays?
CHX counter-1: -3; NS1 inh: 10µM*; Pf growth 48h: -6%; Shiga inhibitor: -6; SARS PLpro yeast: 3%; Pf growth 96h: -25%; Flu NS1 inh: inconclusive

What do the screens show for `FC(F)(F)c1cc(-c2ccco2)nc(N2CCN(Cc3ccccc3)CC2)n1`?
CHX counter-1: -4; NS1 inh: 3%; Pf growth 48h: inconclusive; Shiga inhibitor: -14; SARS PLpro yeast: -13%; Pf growth 96h: inconclusive

Results for O=C(CON=C1c2ccccc2-c2ccccc21)NC12CC3CC(CC(C3)C1)C2 ?
CHX counter-1: -1; NS1 inh: -9%; Pf growth 48h: -21%; Shiga inhibitor: 18; SARS PLpro yeast: -15%; Pf growth 96h: 0%

Results for COc1ccc(C(=O)c2oc3nc(C)cc(C)c3c2N)cc1 ?
CHX counter-1: 1; NS1 inh: -12%; Pf growth 48h: 71%; Shiga inhibitor: -9; SARS PLpro yeast: 6%

Results for Cc1cccc(SCC(=O)Nc2ccc3c(c2)OCCO3)c1 ?
CHX counter-1: 39*; NS1 inh: -46%; Pf growth 48h: 8%; Shiga inhibitor: 102*; SARS PLpro yeast: 1%; Pf growth 96h: 95%

Results for CCOC(=O)N1CCN(S(=O)(=O)c2ccc(C(=O)NNc3nc4c(C)cc(C)cc4s3)cc2)CC1 ?
CHX counter-1: 5; NS1 inh: 4µM*; Pf growth 48h: inconclusive; Shiga inhibitor: 43*; SARS PLpro yeast: inconclusive; Pf growth 96h: inconclusive; CHX counter-2: -5%; Flu NS1 inh: inconclusive

How did O=C(c1cc2ccccc2oc1=O)N1CCN(C(=O)C2CCCO2)CC1 (stereo not drawn) do in these assays?
CHX counter-1: 1; NS1 inh: 4%; Pf growth 48h: -9%; Shiga inhibitor: 12; SARS PLpro yeast: 4%; Pf growth 96h: -16%

How did COc1cccc(OC)c1OCCCOc1ccc(C)cc1Br do in these assays?
CHX counter-1: 7; NS1 inh: -27%; Pf growth 48h: inconclusive; Shiga inhibitor: 22*; SARS PLpro yeast: -91%; Pf growth 96h: 21%; CHX counter-2: 2%

Results for CCCS(=O)(=O)N1CCCC(C(=O)N2CCOCC2)C1 (stereo not drawn) ?
CHX counter-1: -3; NS1 inh: 0%; Pf growth 48h: 0%; Shiga inhibitor: -4; SARS PLpro yeast: -1%

How did CCC1CCc2sc(C(=O)N(C)CC(=O)Nc3ccc(N4CCOCC4)cc3)cc2C1 (stereo not drawn) do in these assays?
Pf growth 48h: inconclusive; SARS PLpro yeast: -12%; Pf growth 96h: inconclusive
